# Target: T1, Proteasome subunit beta (Trypanosoma cruzi) (UniProt O96673)
# T1 sequence (whole entry): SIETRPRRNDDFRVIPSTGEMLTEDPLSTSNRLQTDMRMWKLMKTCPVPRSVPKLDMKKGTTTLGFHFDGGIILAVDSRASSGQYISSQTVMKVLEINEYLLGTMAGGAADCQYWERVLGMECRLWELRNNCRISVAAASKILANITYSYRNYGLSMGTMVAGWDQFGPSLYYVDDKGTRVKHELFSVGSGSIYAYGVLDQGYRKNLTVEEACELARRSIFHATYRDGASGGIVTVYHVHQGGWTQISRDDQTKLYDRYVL
# Experiment: Trypanosoma cruzi proteasome chymotrypsin-like activity (TcProtChymo) assay. Note: in the data most compounds retested in dose-response had high values.
# Format: functional
# Set-up: scale not given: direction of the effect not stated beside the values
# Settings: 9.37 µM
row,Compound,Percent Effect
1,CNc1cncc(C2CCCN2C(=O)c2ccc3oc(C)cc3c2)n1 (configuration not stated),16.6%
2,Cc1cc(NC(=O)CN2CCCC2c2noc(C(C)C)n2)n(C)n1 (configuration not stated),4.67%
3,COCCC(=O)N1CCCC2(CCC(=O)N2CCOC)CC1 (configuration not stated),-1.97%

# Organism: Homo sapiens
# Experiment: To identify inhibition of the IFN signalling (Jak-Stat) pathway via expression of an eGFP reporter gene under the control of an IFN-stimulated response element (ISRE) containing MxA promoter.
# Format: functional
# Set-up: scale not given: direction of the effect not stated beside the values
# Settings: 30 µM
row,Compound,Percent Effect
1,O=C(CSc1ccc(F)c(F)c1)NS(=O)(=O)c1ccc2c(c1)OCCO2,12.6%
2,CC1COCCN1C(=O)c1cccc(OCc2cscn2)c1 (configuration not stated),-21.1%
3,Cc1[nH]ccc1C(=O)N1CCCC(c2nccn2Cc2cscn2)C1 (configuration not stated),8.11%
4,O=C(c1ccc(C(F)(F)F)nc1)N1CCCC(n2cncn2)C1 (configuration not stated),-13.8%
5,Cc1ccc2oc(C(=O)N3CCC(C(=O)N4CCCC4)CC3)cc2n1,7.89%
6,Cc1ccc(N2CCCN(C(=O)c3c(C)oc(C)c3C)CC2)nn1,4.96%
7,CN(c1ccncn1)C1CC2(CCN(C(=O)c3ccsc3)C2)C1 (configuration not stated),11.8%
8,CCc1nc(C2CCCN2C(=O)c2ncoc2CC)no1 (configuration not stated),-5.4%
9,CCc1c(C)nn(CCNC(=O)C2CCCN(C(=O)N(C)C)C2)c1C (configuration not stated),10.5%
10,CCn1ncnc1C1CC(=O)NCc2nc3ccccn3c21 (configuration not stated),14.8%
11,Cc1nc(CN2CCCC(CCc3ccc(F)cc3F)C2)c[nH]1 (configuration not stated),-3.62%
12,COc1ccc(C2CC(=O)Nc3c2nc2n3CCCC2)cc1OC (configuration not stated),30.7%
13,O=C(c1cc(Cl)c2c(c1)OCO2)N1CCCC(n2ccnc2)C1 (configuration not stated),9.8%
14,Cc1ccccc1N1CC2(CCN(S(=O)(=O)C3CC3)C2)CC1=O (configuration not stated),11.8%
15,CCc1nc(CN2CCCN(C(=O)COCC3CC3)CC2)cs1,6.06%
16,O=C1CN(Cc2ccc(-c3ccccc3C(=O)O)cc2)CCN1,27.5%
17,Cc1cn2c(n1)CCC(NC(=O)c1cc(Br)cn1C)C2 (configuration not stated),12.4%
18,COCc1ncc(CN2CCC(Oc3ccccc3OC)CC2)cn1,1.55%
19,Cn1cc(N2CC3(COCCN(Cc4ccsc4)C3)OCC2=O)cn1 (configuration not stated),6.9%
20,CC(C)c1nn(C)c(N2CCOCC2)c1CNCC(=O)N(C)C,-5.7%

row,Compound,Percent Effect
1,CCc1ccsc1C(=O)N1CCN(CC(O)CC)CC1 (configuration not stated),-8.47%
2,COCCC(=O)N1CCC2(CC1)CC(c1ccccc1)CN(C)C2 (configuration not stated),-4.11%
3,COc1ccc(CNCc2ccc(N3CCCCC3)nc2)cc1OC,2.97%
4,Cc1cc(C)n(CC2CCCN2CCc2ccncc2)n1 (configuration not stated),5.12%
5,COCCc1noc(CN2CCCC2Cn2cc(C)cn2)n1 (configuration not stated),-1.19%
6,CC(NC(=O)N(C)CCCOc1ccc(F)cc1)c1nncn1C (configuration not stated),8.6%
7,CC(Nc1cccc(CN2CCOC2=O)c1)C(=O)Nc1ccccc1F (configuration not stated),29.9%
8,COc1cccc2c1OCC(C(=O)NC1CCN(S(C)(=O)=O)CC1)C2 (configuration not stated),16.9%
9,CC(=O)N1CCCC1c1cc(N2CCN(C3CCCC3)CC2)cc(C)n1 (configuration not stated),6.74%
10,Cn1cnc2c1CCN(Cc1ccc(C(=O)N3CCCC3)cc1)C2,9.66%
11,c1csc(CN2CCOCC3(CCN(C4CCOCC4)C3)C2)n1 (configuration not stated),-1.84%
12,CCN(CC1CCOC1)C(=O)Nc1ccc(-n2cncn2)nc1 (configuration not stated),5.11%
13,Cn1cc(NC(=O)N2CCC(NS(C)(=O)=O)CC2)ccc1=O,18.1%
14,O=C(NCCNC(=O)c1scnc1Cl)c1ccccc1,9.89%
15,Cc1cc(C(=O)O)cc(S(=O)(=O)Nc2ccc3c(c2)OCO3)c1C,-15.4%
16,Cc1ccc(-c2cc(CN3CCCC(Cn4cncn4)C3)on2)cc1 (configuration not stated),28%
17,CNc1cncc(C2CCCN2C(=O)c2ccc3oc(C)cc3c2)n1 (configuration not stated),-2.62%
18,Cc1cc(NC(=O)CN2CCCC2c2noc(C(C)C)n2)n(C)n1 (configuration not stated),-3.3%
19,COCCC(=O)N1CCCC2(CCC(=O)N2CCOC)CC1 (configuration not stated),11.1%

# — ChEMBL document CHEMBL3988442, “University of Dundee, Small-Polar-MMV Screening Library” (2021)
